Cruzain inh noDet: cruzain (T. cruzi) inhibition without detergent; P25779; purified cruzain, Z-FR-AMC fluorescence, no detergent; Potency, µM, hits mostly inhibitors; actives 2.3% (n = 200,000); AID 1476; also: nearly all actives have a fitted effect of over 40% in size
Target sequence (P25779 123-467 limits assumed): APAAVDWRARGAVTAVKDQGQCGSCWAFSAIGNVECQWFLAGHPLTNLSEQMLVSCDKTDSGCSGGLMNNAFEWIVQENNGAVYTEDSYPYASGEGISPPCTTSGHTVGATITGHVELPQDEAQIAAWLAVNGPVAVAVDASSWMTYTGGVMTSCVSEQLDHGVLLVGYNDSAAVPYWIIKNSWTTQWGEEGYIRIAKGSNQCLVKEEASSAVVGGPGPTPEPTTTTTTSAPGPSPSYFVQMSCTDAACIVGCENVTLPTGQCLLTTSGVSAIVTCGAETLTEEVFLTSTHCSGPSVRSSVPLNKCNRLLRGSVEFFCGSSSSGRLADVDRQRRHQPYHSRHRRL
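Purified cruzain at 1.5 nM, pre-incubated 15 min with compound at room temperature in 100 mM sodium acetate pH 5.5, 5 mM DTT, 0.00005% Triton X-100. Reaction started with 2 uM Z-FR-AMC; AMC fluorescence increase over 60 s gives rate.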
NS1 function inh: blocks influenza NS1 protein function; Potency, µM (series often up to 46.1 µM); actives 0.4% (n = 270,000); AID 2326; calls by dose curve; also: actives are rising curves; nearly all actives have a fitted effect of over 50% in size
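S. cerevisiae expressing influenza A NS1, grown in glucose, washed, then diluted 1:100 into pH 6.0 -URA galactose medium with 23 nl compound. Growth recovery read as OD600; NS1-free strain serves as control.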
Cruzain Triton: inhibitors of Trypanosoma cruzi cruzain with detergent | actives 0.43% (n = 200,000) | purified cruzain, Z-FR-AMC fluorescence, 0.01% Triton | P25779 | Potency, µM, most hits filed as inhibitors | AID 1478; also: nearly all actives have a fitted effect of over 40% in size
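15 min RT preincubation of 1.5 nM cruzain with compound, then 2 uM Z-FR-AMC added; kinetic AMC fluorescence, 60 s delta. Triton X-100 0.01%, pH 5.5.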
NS1 inh valid: validation of influenza NS1 protein function inhibitors; shares compounds with NS1 function inh; influenza NS1 function cell assay, 15-point titration; activity change, negative = inhibition, % at 32.9 µM; 1,400 tested, under 10 active; AID 492980; calls by dose curve
Flu PR8 replic: influenza virus titer reduction, NS1 project; actives 30% (n = 95); shares compounds with NS1 function inh; virus titer (log TCID50), log10 TCID50 at 5 µM; AID 504647; MDCK infected influenza A/PR/8/34, virus titer TCID50; active compounds read low; call rule not given here
A number is an active result; – = inactive; ? = inconclusive; · = not tested or not shown. Only a selection was taken, and hits are over-represented in it overall. Unless noted, calls follow the shape of the dose curve; as a rule, active = well fitted curve in the direction sought with a large enough effect; inconclusive = small, poorly fitted or top-dose-only effect, or another doubt; inactive = no such curve, though single readings can be large; an effect the other way counts as inactive or inconclusive.

SMILES	Cruzain inh noDet	NS1 function inh	Cruzain Triton	NS1 inh valid	others
O=[N+]([O-])c1cccc(/C=N/n2cnnc2)c1O	–	–	–	·
CCCCNC(=O)CCCn1c(=O)c2ccccc2n(CC(=O)Nc2ccccc2OCC)c1=O	–	·	–	·
Cc1ccc(CNC(=O)Cn2nnc(C(=O)Nc3ccc(Br)cc3)c2N)cc1	·	–	·	·
O=C(NCc1cn2ccsc2n1)c1cccc(C(F)(F)F)c1	–	–	–	·
O=C(N/N=C/c1ccc(Cl)c([N+](=O)[O-])c1)c1cc(-c2ccc3c4c(cccc24)CC3)n[nH]1	·	5µM	·	–
O=C(N/C(=C\c1ccco1)C(=O)N1CCCC1)c1ccccc1	·	–	·	·
COc1cc(/C=C\C(=O)NCc2ccc3[nH]c(C)cc3c2)cc(OC)c1OC	–	1.26µM	–	–
COc1ccc(C(=O)NCc2ccc3c(c2)CCN3C(=O)c2ccc(F)cc2)cc1	–	·	–	·
CC(C)(C)NC(=O)Cn1nnnc1-c1nonc1N	–	?	–	–
Cc1ccc(S(=O)(=O)N[C@H](CN)C(=O)O)cc1	–	–	–	·
O=C(NNC(=O)c1ccc([N+](=O)[O-])cc1)c1ccc(Br)cc1	·	–	·	·
CNS(=O)(=O)c1cccc(C(=O)OCC(=O)Nc2ccc(-c3nc4ccc(C)cc4s3)cc2)c1	·	–	·	·
CCC(Oc1ccccc1)C(=O)N1CCN(Cc2cc(=O)n3nc(-c4cccc(C)c4)sc3n2)CC1 (configuration not stated)	?	·	–	·
Cc1cc(C)c2oc(C(=O)Nc3nc4ccc(Cl)cc4s3)cc(=O)c2c1	–	·	–	·
CS(=O)(=O)c1ccccc1C(=O)Nc1ccc(-c2nc3ccccc3[nH]2)cc1	·	–	·	·
O=C(CN1CC[n+]2c(-c3cccs3)csc21)c1ccc(Br)cc1	–	4.47µM	–	–
CC(C)Sc1nnc([C@@H](N)Cc2ccccc2)o1	–	?	–	–
Cc1nc2sccn2c1-c1csc(NCc2ccccc2)n1	?	?	–	–
CC(=O)NC(=S)Nc1cccc2ccc(C)nc12	·	–	·	·
CCC(C)Sc1nnc(Cc2cc(=O)[nH]c(=O)[nH]2)n1-c1ccc(F)cc1 (configuration not stated)	–	8.9µM	–	–
CN(Cc1ccccc1)C(=O)COC(=O)c1ccccc1NS(=O)(=O)c1cccc(N)c1	–	22µM	–	–
Cc1nc2c(ncn2-c2ccccc2)c(=O)n1NC(=O)CN1CCN(C)CC1	·	3.5µM	·	–
Cc1ccc(NC(=O)Nc2nnc(N3CCCC3)s2)cc1	–	·	–	·
N#CCCn1cnc2c1NC=NC2Cl (configuration not stated)	–	·	–	·
Cc1cc(C)n(S(=O)(=O)c2ccc(Cl)c(Cl)c2Cl)n1	–	–	–	·
SMILES	Cruzain inh noDet	NS1 function inh	Cruzain Triton	NS1 inh valid	others
O=C(CS(=O)(=O)c1nc(-c2ccc(Cl)cc2)cn1-c1ccccc1)Nc1cccc(Cl)c1	–	·	?	·
Cc1onc(-c2ccccc2Cl)c1C(=O)Nc1nnc(-c2ccc(Cl)cc2Cl)s1	?	–	–	·
COc1ccc(-c2cn[nH]c2-c2ccc(OCc3ccc([N+](=O)[O-])cc3)cc2O)cc1OC	·	?	·	–
O=C(Nc1ccc2nn(-c3ccccc3)nc2c1)c1ccc2c(c1)OCCO2	?	–	–	·
COc1ccc(Br)cc1CNC(=O)CN1CCSc2ccccc21	–	·	–	·
Cc1cc(NC(=O)c2cccc(S(=O)(=O)N3CCCCCC3)c2)n(-c2ccccn2)n1	?	–	–	·
COc1ccc(C(C(=O)NC2CCCCC2)N(C(=O)c2snc(C(N)=O)c2N)c2ccc(OC)cc2OC)cc1 (configuration not stated)	·	–	·	·
CC(C)(C)c1ccc(C(=O)NC2=NC(c3cccc(F)c3)CC(=O)N2)cc1 (configuration not stated)	–	·	–	·
CCC(=O)Nc1ccccc1N1CCN(c2ccc(F)cc2)CC1	·	–	·	·
CCOC(=O)C1=C(C)NC(C)=C(C(=O)OCC)C1c1cccs1	–	–	–	·
CCOC(=O)N1CCC(NC(=O)CCC(=O)N2CCOc3ccc(C)cc32)CC1	–	–	–	·
CC(C)(C)c1nnc2sc(SCC(=O)c3ccc(Cl)cc3)nn2c1=O	–	11µM	–	–	Flu PR8 replic=–
Cc1ccc(NC(=O)CSc2cn(CC(=O)N3CCCC3)c3ccccc23)cc1Cl	–	·	–	·
COc1ccc(/C=N/NS(=O)(=O)c2ccccc2)cc1OC(=O)c1ccc(C)cc1	?	8.91µM	–	–
CC(C)CC(=O)Nc1nnn(C)n1	–	10µM	–	–
COC(=O)c1ccccc1NC(=O)NCCc1c(C)nn(C)c1C	–	·	–	·
CCCCc1cc(=O)oc2cc(C)c3c(C)coc3c12	–	·	–	·
COc1cc(C2CC(=O)Nc3c2c(=O)[nH]c2nc4ccccc4n32)ccc1O (configuration not stated)	–	·	–	·
CN(C)S(=O)(=O)c1ccc(C(=O)OCC(=O)c2ccc3c(c2)NC(=O)CO3)cc1	·	–	·	·
O=C(N/N=C/c1cccc([N+](=O)[O-])c1)c1cc(-c2ccc3c4c(cccc24)CC3)n[nH]1	7.9µM	?	–	–
CCN(CC)S(=O)(=O)c1ccc(C(=O)NCc2ccc3[nH]c4c(c3c2)CCCC4)cc1	?	?	–	·
COC(=O)N[C@@H](/C=C/c1ccccc1)/C(C(=O)OC)=C(\C)NCc1ccccc1	–	·	–	·
COc1ccccc1C(=O)OCc1cc(=O)n2nc(C3CCCCC3)sc2n1	–	·	–	·
O=C(Nc1nnc(S(=O)(=O)N2CCN(c3ccc(F)cc3)CC2)s1)c1ccccc1	·	2.2µM	·	–
Cc1cc2n(c1)CCn1c(C)ccc1-2	?	12.6µM	–	–
SMILES	Cruzain inh noDet	NS1 function inh	Cruzain Triton	NS1 inh valid	others
C[C@H](NC(=O)c1nc[nH]c1C(=O)N[C@@H](Cc1ccccc1)C(=O)OCc1ccccc1)C(=O)OCc1ccccc1	·	7.94µM	·	–
CC1(C(=O)Nc2cccc(C(F)(F)F)c2)Cc2ccccc2C(=O)O1 (configuration not stated)	–	·	–	·
CCOc1ccc(NC(=S)N(CCc2c(C)[nH]c3ccc(C)cc23)Cc2ccco2)cc1	3.16µM	11.2µM	–	–
O=C(NCc1ccco1)C1CCCN(S(=O)(=O)c2ccc(-n3cnnn3)cc2)C1 (configuration not stated)	?	4µM	–	–
Cc1ccc(NC(=O)C2CCCN(S(=O)(=O)c3cnc[nH]3)C2)c(Br)c1 (configuration not stated)	–	2µM	–	–
CCSc1nc2n(n1)C(c1ccc(CC)cc1)C(C(=O)Nc1ccccc1OC)=C(C)N2 (configuration not stated)	–	·	–	·
Cc1sc2nc(SCc3ccccc3)n(Cc3ccco3)c(=O)c2c1C	?	?	–	·

Bioassay records from PubChem BioAssay.
